# Values joined by “and” are separate entries in the source; they are usually repeats but may differ in a detail not shown here. Identical values can stand only once. In all, about 5,500 compounds went through this assay and about 2,000 (36%) were called active. Another 18% or so got no clear call; they are omitted. Rule as the data show it: active = normalized growth mostly below about 0.91 (no sharp cut-off); inconclusive = no clear call, values can overlap the other calls; inactive = mostly above about 0.92. This is one part of the list. Where a structure was tested more than once in an assay, its records may differ in their call.
# Experiment: chemical genetic growth profiling, strain panel (AID 1159580);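 also: tested at 20 µM; growth read once vehicle control cultures reached saturation at 30 °C; 1 = growth at the plate median or of vehicle wells; lower values mean less growth of the strain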
# Conditions: growth OD
smiles,measurement,setting,value
CC[N+](C)(C)c1cccc(O)c1,normalized growth,"S. cerevisiae deletion strains, locus YNL153C, strain GIM3, stronger effect = lower value",0.982 (inactive)
same,normalized growth,"S. cerevisiae deletion strains, locus YNL175C, strain NOP13, stronger effect = lower value",0.999 (inactive)
same,normalized growth,"S. cerevisiae deletion strains, locus YNL183C, strain NPR1, stronger effect = lower value",0.95 (inactive)
same,normalized growth,"S. cerevisiae deletion strains, locus YNL197C, strain WHI3, stronger effect = lower value",1 (inactive)
same,normalized growth,"S. cerevisiae deletion strains, locus YNL209W, strain ssb2, stronger effect = lower value",1.01 (inactive)
same,normalized growth,"S. cerevisiae deletion strains, locus YNL224C, strain SQS1, stronger effect = lower value",1.02 (inactive)
same,normalized growth,"S. cerevisiae deletion strains, locus YNL233W, strain BNI4, stronger effect = lower value",0.979 (inactive)
same,normalized growth,"S. cerevisiae deletion strains, locus YNL248C, strain rpa49, stronger effect = lower value",1.07 (inactive)
same,normalized growth,"S. cerevisiae deletion strains, locus YNL250W, strain rad50, stronger effect = lower value",0.982 (inactive)
same,normalized growth,"S. cerevisiae deletion strains, locus YNL271C, strain bni1, stronger effect = lower value",0.977 (inactive)
same,normalized growth,"S. cerevisiae deletion strains, locus YNL298W, strain CLA4, stronger effect = lower value",0.979 (inactive)
same,normalized growth,"S. cerevisiae deletion strains, locus YNL307C, strain MCK1, stronger effect = lower value",0.973 (inactive)
same,normalized growth,"S. cerevisiae deletion strains, locus YNL322C, strain KRE1 (second series), stronger effect = lower value",1.02 (inactive)
same,normalized growth,"S. cerevisiae deletion strains, locus YNL322C, strain KRE1, stronger effect = lower value",0.993 (inactive)
same,normalized growth,"S. cerevisiae deletion strains, locus YNR049C, strain mso1, stronger effect = lower value",1.01 (inactive)
same,normalized growth,"S. cerevisiae deletion strains, locus YNR052C, strain pop2, stronger effect = lower value",0.984 (inactive)
same,normalized growth,"S. cerevisiae deletion strains, locus YOL006C, strain TOP1, stronger effect = lower value",0.948 (inactive)
same,normalized growth,"S. cerevisiae deletion strains, locus YOL012C, strain htz1",0.664 (inactive)
same,normalized growth,"S. cerevisiae deletion strains, locus YOL147C, strain pex11, stronger effect = lower value",0.982 (inactive)
same,normalized growth,"S. cerevisiae deletion strains, locus YOR001W, strain rrp6, stronger effect = lower value",0.951 (inactive)
same,normalized growth,"S. cerevisiae deletion strains, locus YOR061W, strain CKA2, stronger effect = lower value",0.989 (inactive)
same,normalized growth,"S. cerevisiae deletion strains, locus YOR069W, strain VPS5, stronger effect = lower value",0.986 (inactive)
same,normalized growth,"S. cerevisiae deletion strains, locus YOR070C, strain gyp1, stronger effect = lower value",1 (inactive)
same,normalized growth,"S. cerevisiae deletion strains, locus YOR080W, strain dia2, stronger effect = lower value",1 (inactive)
same,normalized growth,"S. cerevisiae deletion strains, locus YOR083W, strain WHI5 (second series), stronger effect = lower value",0.991 (inactive)
same,normalized growth,"S. cerevisiae deletion strains, locus YOR083W, strain WHI5, stronger effect = lower value",1.05 (inactive)
same,normalized growth,"S. cerevisiae deletion strains, locus YOR106W, strain vam3, stronger effect = lower value",1.05 (inactive)
same,normalized growth,"S. cerevisiae deletion strains, locus YOR136W, strain idh2, stronger effect = lower value",0.986 (inactive)
same,normalized growth,"S. cerevisiae deletion strains, locus YOR144C, strain elg1, stronger effect = lower value",0.979 (inactive)
same,normalized growth,"S. cerevisiae deletion strains, locus YOR184W, strain ser1, stronger effect = lower value",0.955 (inactive)
same,normalized growth,"S. cerevisiae deletion strains, locus YOR231W, strain MKK1, stronger effect = lower value",0.997 (inactive)
same,normalized growth,"S. cerevisiae deletion strains, locus YOR265W, strain rbl2, stronger effect = lower value",1.01 (inactive)
same,normalized growth,"S. cerevisiae deletion strains, locus YOR270C, strain vph1, stronger effect = lower value",1.07 (inactive)
same,normalized growth,"S. cerevisiae deletion strains, locus YOR290C, strain snf2, stronger effect = lower value",1.04 (inactive)
same,normalized growth,"S. cerevisiae deletion strains, locus YOR316C, strain cot1, stronger effect = lower value",0.975 (inactive)
same,normalized growth,"S. cerevisiae deletion strains, locus YPL051W, strain arl3, stronger effect = lower value",1.04 (inactive)
same,normalized growth,"S. cerevisiae deletion strains, locus YPL055C, strain LGE1, stronger effect = lower value",1.01 (inactive) and 1.17 [resistant] (active)
same,normalized growth,"S. cerevisiae deletion strains, locus YPL078C, strain atp4, stronger effect = lower value",1.06 (inactive)
same,normalized growth,"S. cerevisiae deletion strains, locus YPL106C, strain sse1, stronger effect = lower value",1.02 (inactive)
same,normalized growth,"S. cerevisiae deletion strains, locus YPL240C, strain hsp82, stronger effect = lower value",1.01 (inactive)
same,normalized growth,"S. cerevisiae deletion strains, locus YPL241C, strain CIN2, stronger effect = lower value",1 (inactive) and 1.01 (inactive)
same,normalized growth,"S. cerevisiae deletion strains, locus YPL256C, strain CLN2, stronger effect = lower value",0.981 (inactive)
same,normalized growth,"S. cerevisiae deletion strains, locus YPR119W, strain clb2, stronger effect = lower value",0.992 (inactive)
same,normalized growth,"S. cerevisiae deletion strains, locus YPR141C, strain kar3, stronger effect = lower value",0.96 (inactive)
same,normalized growth,"S. cerevisiae deletion strains, locus YPR163C, strain tif3, stronger effect = lower value",0.97 (inactive)
same,normalized growth,"S. cerevisiae deletion strains, locus YPR167C, strain met16, stronger effect = lower value",0.979 (inactive)
same,normalized growth,"S. cerevisiae deletion strains, strain wtn01, stronger effect = lower value",0.937 (inactive)
same,normalized growth,"S. cerevisiae strains, strain wild type, stronger effect = lower value",0.996 (inactive)
